Assay results reported in PubChem BioAssay AID1159580 (chemical genetic matrix, 2015).
Values joined by “and” are separate entries in the source; they are usually repeats but may differ in a detail not shown here. Identical values can stand only once. The whole screen tested about 5,500 compounds, of which about 2,000 (36%) were called active. Not shown: some 18% with an inconclusive outcome. Cut-off read from the data, not from the text of the source: active = normalized growth mostly below about 0.91 (no sharp cut-off); inconclusive = no clear call, values can overlap the other calls; inactive = mostly above about 0.92. Some of the results follow.

Assay: chemical genetic growth profiling, strain panel (AID 1159580);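 note: tested at 20 µM; growth read once vehicle control cultures reached saturation at 30 °C; 1 = growth at the plate median or of vehicle wells; lower values mean less growth of the strain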
Details: S. cerevisiae deletion strains, growth OD

Measured: normalized growth

C[C@H]1[C@H](C)CC[C@]2(C(=O)O)CC[C@]3(C)C(=CCC4[C@@]5(C)C[C@@H](O)[C@H](O)[C@@](C)(CO)C5[C@H](O)C[C@]43C)[C@H]12 (some centres not stated)
inactive: locus YAL021C, strain ccr4, stronger effect = lower value 1.01 | locus YAL026C, strain drs2, stronger effect = lower value 0.963 | locus YAL030W, strain snc1, stronger effect = lower value 0.973 | locus YBL061C, strain skt5, stronger effect = lower value 0.952 | locus YBR009C, strain hhf1, stronger effect = lower value 0.936 | locus YBR021W, strain FUR4, stronger effect = lower value 0.957 | locus YBR023C, strain chs3, stronger effect = lower value 0.942 | locus YBR171W, strain sec66, stronger effect = lower value 0.951 | locus YBR229C, strain ROT2, stronger effect = lower value 0.987 | locus YBR231C, strain swc5, stronger effect = lower value 0.953 | locus YBR279W, strain paf1, stronger effect = lower value 0.948 | locus YCL011C, strain gbp2, stronger effect = lower value 0.968 | locus YCL016C, strain dcc1, stronger effect = lower value 0.956 | locus YCL029C, strain bik1, stronger effect = lower value 0.981 | locus YCL061C, strain MRC1, stronger effect = lower value 0.971 | locus YCL069W, strain vba3, stronger effect = lower value 0.973 | locus YCR088W, strain abp1, stronger effect = lower value 0.961 | locus YDL005C, strain med2, stronger effect = lower value 0.948 | locus YDL035C, strain GPR1, stronger effect = lower value 0.972 | locus YDL040C, strain nat1, stronger effect = lower value 0.965 | locus YDL074C, strain BRE1, stronger effect = lower value 0.895 | locus YDL101C, strain DUN1, stronger effect = lower value 0.973 | locus YDL185W, strain tfp1, stronger effect = lower value 1.01 | locus YDR001C, strain nth1, stronger effect = lower value 0.969 | locus YDR069C, strain doa4, stronger effect = lower value 0.936 | locus YDR101C, strain arx1, stronger effect = lower value 0.967 | locus YDR150W, strain NUM1, stronger effect = lower value 0.996 | locus YDR162C, strain NBP2, stronger effect = lower value 0.954 | locus YDR297W, strain sur2, stronger effect = lower value 0.96 | locus YDR318W, strain mcm21, stronger effect = lower value 0.982 | locus YDR334W, strain swr1, stronger effect = lower value 0.978 | locus YDR335W, strain msn5, stronger effect = lower value 0.967 | locus YDR392W, strain spt3, stronger effect = lower value 0.916 | locus YDR502C, strain sam2, stronger effect = lower value 0.937 | locus YEL003W, strain gim4, stronger effect = lower value 0.954 | locus YEL037C, strain rad23, stronger effect = lower value 0.969 | locus YEL061C, strain CIN8 (second series), stronger effect = lower value 0.955 | locus YEL061C, strain CIN8, stronger effect = lower value 0.961 | locus YER015W, strain faa2, stronger effect = lower value 0.959 | locus YER016W, strain bim1, stronger effect = lower value 0.971 | locus YER110C, stronger effect = lower value 0.978 | locus YER111C, strain swi4, stronger effect = lower value 0.955 | locus YER155C, strain BEM2, stronger effect = lower value 0.985 | locus YER167W, strain BCK2, stronger effect = lower value 0.977 | locus YFR010W, strain ubp6, stronger effect = lower value 0.938 | locus YGL078C, strain dbp3, stronger effect = lower value 0.939 | locus YGL167C, strain pmr1, stronger effect = lower value 0.962 | locus YGL173C, strain kem1, stronger effect = lower value 0.949 | locus YGL227W, strain vid30, stronger effect = lower value 0.975 | locus YGL248W, strain PDE1, stronger effect = lower value 0.994 | locus YGL253W, strain hxk2, stronger effect = lower value 0.971 | locus YGR135W, strain pre9, stronger effect = lower value 0.943 | locus YGR252W, strain gcn5, stronger effect = lower value 0.849 | locus YHR013C, strain ard1, stronger effect = lower value 1.03 | locus YHR027C, strain rpn1, stronger effect = lower value 0.974 | locus YHR030C, strain SLT2, stronger effect = lower value 1 and 0.976 | locus YHR079C, strain IRE1 (second series), stronger effect = lower value 0.968 | locus YHR079C, strain IRE1, stronger effect = lower value 0.979 | locus YHR094C, strain hxt1, stronger effect = lower value 0.977 | locus YHR129C, strain ARP1, stronger effect = lower value 0.998 | locus YHR142W, strain chs7, stronger effect = lower value 0.949 | locus YHR200W, strain rpn10, stronger effect = lower value 0.944 | locus YIL066C, strain RNR3, stronger effect = lower value 0.985 | locus YIL073C, strain SPO22, stronger effect = lower value 1.02 | locus YIL125W, strain kgd1, stronger effect = lower value 0.947 | locus YIR030C, strain dcg1, stronger effect = lower value 0.971 | locus YJL092W, strain hpr5, stronger effect = lower value 0.963 | locus YJL095W, strain BCK1 (second series), stronger effect = lower value 0.972 | locus YJL115W, strain asf1, stronger effect = lower value 0.967 | locus YJL129C, strain trk1, stronger effect = lower value 0.937 | locus YJL134W, strain LCB3, stronger effect = lower value 0.991 | locus YJL154C, strain vps35, stronger effect = lower value 0.968 | locus YJL164C, strain tpk1, stronger effect = lower value 0.944 | locus YJL166W, strain qcr8, stronger effect = lower value 0.948 | locus YJL168C, strain set2, stronger effect = lower value 0.982 | locus YJL187C, strain SWE1 (second series), stronger effect = lower value 0.959 | locus YJR043C, strain POL32, stronger effect = lower value 0.985
0.944 (inactive) and 0.792 (active): locus YJL095W, strain BCK1, stronger effect = lower value
active: locus YAL013W, strain DEP1, stronger effect = lower value 0.769 | locus YDL192W, strain arf1, stronger effect = lower value 0.91 | locus YDR137W, strain rgp1, stronger effect = lower value 0.794 | locus YDR159W, strain sac3, stronger effect = lower value 0.854 | locus YDR195W, strain ref2 0.84 | locus YDR388W, stronger effect = lower value 0.911 | locus YER155C, strain BEM2 (second series), stronger effect = lower value 0.863 | locus YGL086W, strain mad1, stronger effect = lower value 1.18 [resistant] | locus YGL240W, strain doc1, stronger effect = lower value 0.886
